Assay results as given in PMC7862700, “An all-to-all approach to the identification of sequence-specific readers for epigenetic DNA modifications on cytosine”.

Key:
Experiment in all cases: DAPPL (digital affinity profiling via proximity ligation, sequencing); 10 mM Tris-HCl pH 7.5, 50 mM NaCl, 1 mM DTT, 4% glycerol, room temperature, 30 min; GST-TFs on glutathione beads, 16-mer random dsDNA library, 0.1% formaldehyde crosslink after washing; high values mean tight binding
FLI1 = target: T1, FLI1 (Homo sapiens, UniProt Q01543 1-452); conditions: protein: recombinant; tags: N-terminal GST; dsDNA, one strand shown
T1 sequence: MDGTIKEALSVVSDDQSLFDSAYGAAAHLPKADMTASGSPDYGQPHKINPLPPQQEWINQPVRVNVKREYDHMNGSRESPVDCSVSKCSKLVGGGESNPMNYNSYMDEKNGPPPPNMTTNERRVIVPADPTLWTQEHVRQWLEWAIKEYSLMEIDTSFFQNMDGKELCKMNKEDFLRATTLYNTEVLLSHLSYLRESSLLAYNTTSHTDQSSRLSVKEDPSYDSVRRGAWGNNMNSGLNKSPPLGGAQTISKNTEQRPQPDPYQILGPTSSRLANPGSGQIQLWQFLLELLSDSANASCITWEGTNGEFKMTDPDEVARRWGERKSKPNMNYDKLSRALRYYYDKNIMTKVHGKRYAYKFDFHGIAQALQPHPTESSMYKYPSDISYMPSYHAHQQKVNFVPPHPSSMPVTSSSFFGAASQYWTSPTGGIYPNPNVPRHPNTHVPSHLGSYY
Method in brief: (§1)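 Beads coated with glutathione captured GST-fused human transcription factors that had been expressed in yeast, and the factors were then given DNA barcodes and pooled with a tag-only sample. The pools were incubated with 200 nmole of a random double-stranded 16-mer DNA library in Tris/NaCl/DTT/glycerol buffer for 30 min at room temperature, washed, crosslinked with 0.1% formaldehyde and proximity-ligated with BsaI/T4 ligase at 37 °C for 1 h. PCR amplification and Illumina NextSeq500 sequencing came last. Binding signal is each hexamer's read frequency for a factor divided by its frequency for the tag-only sample.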

ELK1 = target: T2, ELK1 (Homo sapiens, UniProt P19419 1-428); conditions: protein: recombinant; tags: N-terminal GST; dsDNA, one strand shown
T2 sequence: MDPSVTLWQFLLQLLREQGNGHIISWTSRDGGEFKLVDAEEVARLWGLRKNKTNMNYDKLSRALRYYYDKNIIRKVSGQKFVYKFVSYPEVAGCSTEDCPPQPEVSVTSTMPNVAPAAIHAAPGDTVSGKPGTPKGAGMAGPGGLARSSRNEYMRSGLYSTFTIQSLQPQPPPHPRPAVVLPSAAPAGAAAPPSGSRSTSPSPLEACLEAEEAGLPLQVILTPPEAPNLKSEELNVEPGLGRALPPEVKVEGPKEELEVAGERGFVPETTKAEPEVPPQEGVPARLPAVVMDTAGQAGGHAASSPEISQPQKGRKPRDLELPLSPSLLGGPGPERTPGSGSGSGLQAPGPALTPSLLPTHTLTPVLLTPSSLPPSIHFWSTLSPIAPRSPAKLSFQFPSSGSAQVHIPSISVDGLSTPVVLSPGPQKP
Method in brief: as §1

GABPA = target: T3, GABPA (Homo sapiens, UniProt Q06546 1-454); conditions: protein: recombinant; tags: N-terminal GST; dsDNA, one strand shown
T3 sequence: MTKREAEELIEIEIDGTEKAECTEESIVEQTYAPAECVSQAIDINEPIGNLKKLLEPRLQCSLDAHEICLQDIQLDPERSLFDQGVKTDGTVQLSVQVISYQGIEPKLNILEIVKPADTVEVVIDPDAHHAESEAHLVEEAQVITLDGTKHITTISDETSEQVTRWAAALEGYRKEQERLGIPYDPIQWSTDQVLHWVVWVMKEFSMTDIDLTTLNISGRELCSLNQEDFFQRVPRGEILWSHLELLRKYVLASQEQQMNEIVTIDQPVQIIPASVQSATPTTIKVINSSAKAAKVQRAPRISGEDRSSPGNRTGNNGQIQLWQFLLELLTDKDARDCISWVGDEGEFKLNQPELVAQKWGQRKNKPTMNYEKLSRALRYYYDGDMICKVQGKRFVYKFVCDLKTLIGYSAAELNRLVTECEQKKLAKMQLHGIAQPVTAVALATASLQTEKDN
Method in brief: as §1

ERG = target: T4, ERG (Homo sapiens, UniProt P11308 1-479); conditions: protein: recombinant; tags: N-terminal GST; dsDNA, one strand shown
T4 sequence: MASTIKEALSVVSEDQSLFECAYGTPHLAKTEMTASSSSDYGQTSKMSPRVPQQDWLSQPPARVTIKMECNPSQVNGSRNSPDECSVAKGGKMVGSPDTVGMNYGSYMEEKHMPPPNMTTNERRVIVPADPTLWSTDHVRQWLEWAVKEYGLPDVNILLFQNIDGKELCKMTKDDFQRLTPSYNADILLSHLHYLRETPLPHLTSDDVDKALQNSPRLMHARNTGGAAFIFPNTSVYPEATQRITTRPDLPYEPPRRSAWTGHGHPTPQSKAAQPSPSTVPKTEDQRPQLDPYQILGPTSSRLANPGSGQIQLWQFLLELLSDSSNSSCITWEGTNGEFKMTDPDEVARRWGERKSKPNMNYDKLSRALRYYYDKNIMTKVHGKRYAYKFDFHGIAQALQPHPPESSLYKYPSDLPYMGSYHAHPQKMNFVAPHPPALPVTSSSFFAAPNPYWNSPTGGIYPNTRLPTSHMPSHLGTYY
Method in brief: as §1

ELF1 = ELF1 (Homo sapiens, UniProt P32519 1-619); conditions: protein: recombinant; tags: N-terminal GST; dsDNA, one strand shown
Method in brief: as §1

EHF = target: T5, EHF (Homo sapiens, UniProt Q9NZC4 1-300); conditions: protein: recombinant; tags: N-terminal GST; dsDNA, one strand shown
T5 sequence: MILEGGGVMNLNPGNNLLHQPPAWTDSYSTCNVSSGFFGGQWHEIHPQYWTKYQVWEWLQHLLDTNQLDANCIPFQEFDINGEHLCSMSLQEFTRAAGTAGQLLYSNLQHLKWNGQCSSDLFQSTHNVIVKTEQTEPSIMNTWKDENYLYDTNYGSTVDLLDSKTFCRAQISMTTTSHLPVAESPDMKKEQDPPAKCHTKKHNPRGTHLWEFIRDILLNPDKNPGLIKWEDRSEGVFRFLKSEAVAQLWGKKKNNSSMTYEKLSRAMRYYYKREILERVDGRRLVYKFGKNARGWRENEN
Method in brief: as §1

SPI1 = SPI1 (Homo sapiens, UniProt P17947 1-270); conditions: protein: recombinant; tags: N-terminal GST; dsDNA, one strand shown
Method in brief: as §1

SPIB = SPIB (Homo sapiens, UniProt Q01892 1-262); conditions: protein: recombinant; tags: N-terminal GST; dsDNA, one strand shown
Method in brief: as §1

ELK3 = target: T6, ELK3 (Homo sapiens, UniProt P41970 1-407); conditions: protein: recombinant; tags: N-terminal GST; dsDNA, one strand shown
T6 sequence: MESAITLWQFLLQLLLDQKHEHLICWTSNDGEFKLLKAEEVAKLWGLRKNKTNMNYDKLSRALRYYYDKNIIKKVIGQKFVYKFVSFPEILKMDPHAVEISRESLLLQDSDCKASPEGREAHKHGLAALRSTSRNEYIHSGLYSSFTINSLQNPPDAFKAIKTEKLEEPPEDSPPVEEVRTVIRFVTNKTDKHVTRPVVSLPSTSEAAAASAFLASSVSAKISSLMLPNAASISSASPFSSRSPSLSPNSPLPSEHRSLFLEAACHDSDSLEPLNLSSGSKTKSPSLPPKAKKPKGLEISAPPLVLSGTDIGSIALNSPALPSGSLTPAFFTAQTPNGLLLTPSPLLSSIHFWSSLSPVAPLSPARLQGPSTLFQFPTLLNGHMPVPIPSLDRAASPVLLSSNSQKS
Method in brief: as §1

FEV = target: T7, FEV (Homo sapiens, UniProt Q99581 1-238); conditions: protein: recombinant; tags: N-terminal GST; dsDNA, one strand shown
T7 sequence: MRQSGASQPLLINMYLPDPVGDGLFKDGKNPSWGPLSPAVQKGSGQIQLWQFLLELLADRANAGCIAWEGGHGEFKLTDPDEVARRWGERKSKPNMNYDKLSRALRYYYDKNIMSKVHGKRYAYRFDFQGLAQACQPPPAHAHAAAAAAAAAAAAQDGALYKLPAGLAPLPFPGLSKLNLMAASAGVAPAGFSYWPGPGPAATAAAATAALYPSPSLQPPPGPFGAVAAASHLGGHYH
Method in brief: as §1

ETV5 = ETV5 (Homo sapiens, UniProt P41161 1-510); conditions: protein: recombinant; tags: N-terminal GST; dsDNA, one strand shown
Method in brief: as §1

HSF1 = HSF1 (Homo sapiens, UniProt Q00613 1-529); conditions: protein: recombinant; tags: N-terminal GST; chain copies: 3; dsDNA, one strand shown
Method in brief: as §1

SPIC = target: T8, SPIC (Homo sapiens, UniProt Q8N5J4 1-248); conditions: protein: recombinant; tags: N-terminal GST; dsDNA, one strand shown
T8 sequence: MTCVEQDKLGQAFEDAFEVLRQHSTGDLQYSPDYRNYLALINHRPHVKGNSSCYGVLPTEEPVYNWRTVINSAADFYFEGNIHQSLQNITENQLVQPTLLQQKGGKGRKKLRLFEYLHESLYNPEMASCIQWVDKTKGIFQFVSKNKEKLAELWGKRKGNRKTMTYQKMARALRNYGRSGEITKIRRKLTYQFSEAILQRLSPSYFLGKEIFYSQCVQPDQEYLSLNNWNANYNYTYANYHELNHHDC
Method in brief: as §1

ELF4 = ELF4 (Homo sapiens, UniProt Q99607 1-663); conditions: protein: recombinant; tags: N-terminal GST; dsDNA, one strand shown
Method in brief: as §1

ELK4 = target: T9, ELK4 (Homo sapiens, UniProt P28324-2 1-405); conditions: protein: recombinant; tags: N-terminal GST; dsDNA, one strand shown
T9 sequence: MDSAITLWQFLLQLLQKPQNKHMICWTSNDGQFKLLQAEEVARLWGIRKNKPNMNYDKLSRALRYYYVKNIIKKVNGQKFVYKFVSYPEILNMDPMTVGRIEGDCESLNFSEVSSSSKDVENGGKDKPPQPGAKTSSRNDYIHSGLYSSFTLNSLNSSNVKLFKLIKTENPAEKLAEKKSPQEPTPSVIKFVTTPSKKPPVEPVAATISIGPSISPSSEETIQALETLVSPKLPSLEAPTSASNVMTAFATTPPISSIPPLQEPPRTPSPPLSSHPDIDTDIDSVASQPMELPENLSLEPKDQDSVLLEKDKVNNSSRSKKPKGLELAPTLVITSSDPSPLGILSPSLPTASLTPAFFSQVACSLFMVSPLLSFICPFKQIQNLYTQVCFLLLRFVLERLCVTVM
Method in brief: as §1

ETV2 = target: T10, ETV2 (Homo sapiens, UniProt O00321 1-342); conditions: protein: recombinant; tags: N-terminal GST; dsDNA, one strand shown
T10 sequence: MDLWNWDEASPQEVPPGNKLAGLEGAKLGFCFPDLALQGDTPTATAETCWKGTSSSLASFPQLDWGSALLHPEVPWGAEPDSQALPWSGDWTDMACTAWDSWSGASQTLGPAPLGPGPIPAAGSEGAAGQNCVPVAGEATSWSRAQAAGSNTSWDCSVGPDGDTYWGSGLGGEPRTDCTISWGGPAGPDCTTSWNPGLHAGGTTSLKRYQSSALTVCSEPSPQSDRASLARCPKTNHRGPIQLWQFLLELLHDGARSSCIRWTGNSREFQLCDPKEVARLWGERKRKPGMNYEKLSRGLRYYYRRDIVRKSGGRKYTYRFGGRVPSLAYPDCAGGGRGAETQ
Method in brief: as §1

ELF3 = target: T11, ELF3 (Homo sapiens, UniProt P78545 1-371); conditions: protein: recombinant; tags: N-terminal GST; dsDNA, one strand shown
T11 sequence: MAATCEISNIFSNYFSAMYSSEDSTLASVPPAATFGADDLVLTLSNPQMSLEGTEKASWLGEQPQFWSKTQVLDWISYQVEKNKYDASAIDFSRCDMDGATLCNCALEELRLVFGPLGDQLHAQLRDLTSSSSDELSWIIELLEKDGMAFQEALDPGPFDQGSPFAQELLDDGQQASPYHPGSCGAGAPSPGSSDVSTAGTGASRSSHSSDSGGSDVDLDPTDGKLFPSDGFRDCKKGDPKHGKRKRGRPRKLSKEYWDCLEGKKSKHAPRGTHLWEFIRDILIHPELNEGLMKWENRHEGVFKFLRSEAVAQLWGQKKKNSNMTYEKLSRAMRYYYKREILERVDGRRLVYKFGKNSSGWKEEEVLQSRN
Method in brief: as §1

CRX = CRX (Homo sapiens, UniProt O43186 1-299); conditions: protein: recombinant; tags: N-terminal GST; dsDNA, one strand shown
Method in brief: as §1

ETV1 = ETV1 (Homo sapiens, UniProt P50549 1-477); conditions: protein: recombinant; tags: N-terminal GST; dsDNA, one strand shown
Method in brief: as §1

Sequence of HSF1 (Q00613 whole entry): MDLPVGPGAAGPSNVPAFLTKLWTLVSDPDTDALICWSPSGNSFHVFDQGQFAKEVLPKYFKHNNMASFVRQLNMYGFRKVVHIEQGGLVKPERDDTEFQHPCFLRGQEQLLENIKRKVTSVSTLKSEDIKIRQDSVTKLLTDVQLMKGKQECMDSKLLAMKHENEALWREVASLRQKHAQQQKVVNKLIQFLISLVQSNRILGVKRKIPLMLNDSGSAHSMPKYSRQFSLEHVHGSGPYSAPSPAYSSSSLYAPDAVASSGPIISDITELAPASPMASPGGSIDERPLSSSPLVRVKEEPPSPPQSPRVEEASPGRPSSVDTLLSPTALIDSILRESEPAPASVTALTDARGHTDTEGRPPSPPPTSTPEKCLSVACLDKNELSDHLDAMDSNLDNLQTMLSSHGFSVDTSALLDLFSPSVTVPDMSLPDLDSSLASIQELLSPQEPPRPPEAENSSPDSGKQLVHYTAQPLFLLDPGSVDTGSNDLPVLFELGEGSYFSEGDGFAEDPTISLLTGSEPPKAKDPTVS
Sequence of ELF1 (P32519 whole entry): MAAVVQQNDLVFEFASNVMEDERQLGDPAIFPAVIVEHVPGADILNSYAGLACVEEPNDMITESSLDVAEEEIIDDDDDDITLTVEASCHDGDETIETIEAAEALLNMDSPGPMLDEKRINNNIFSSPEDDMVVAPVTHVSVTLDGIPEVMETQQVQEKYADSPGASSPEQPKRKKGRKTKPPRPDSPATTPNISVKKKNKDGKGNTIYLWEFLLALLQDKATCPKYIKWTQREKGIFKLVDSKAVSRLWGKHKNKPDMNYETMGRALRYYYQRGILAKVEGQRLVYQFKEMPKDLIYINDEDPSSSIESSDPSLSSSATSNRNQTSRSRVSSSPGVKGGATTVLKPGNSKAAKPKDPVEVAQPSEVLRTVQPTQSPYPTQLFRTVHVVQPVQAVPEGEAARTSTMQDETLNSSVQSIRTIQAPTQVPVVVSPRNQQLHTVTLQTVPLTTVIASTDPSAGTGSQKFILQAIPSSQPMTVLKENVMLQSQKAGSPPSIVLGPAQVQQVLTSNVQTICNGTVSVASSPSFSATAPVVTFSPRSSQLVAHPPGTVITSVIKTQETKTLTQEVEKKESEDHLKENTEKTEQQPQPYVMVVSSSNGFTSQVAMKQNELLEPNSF
Sequence of ELF4 (Q99607 whole entry): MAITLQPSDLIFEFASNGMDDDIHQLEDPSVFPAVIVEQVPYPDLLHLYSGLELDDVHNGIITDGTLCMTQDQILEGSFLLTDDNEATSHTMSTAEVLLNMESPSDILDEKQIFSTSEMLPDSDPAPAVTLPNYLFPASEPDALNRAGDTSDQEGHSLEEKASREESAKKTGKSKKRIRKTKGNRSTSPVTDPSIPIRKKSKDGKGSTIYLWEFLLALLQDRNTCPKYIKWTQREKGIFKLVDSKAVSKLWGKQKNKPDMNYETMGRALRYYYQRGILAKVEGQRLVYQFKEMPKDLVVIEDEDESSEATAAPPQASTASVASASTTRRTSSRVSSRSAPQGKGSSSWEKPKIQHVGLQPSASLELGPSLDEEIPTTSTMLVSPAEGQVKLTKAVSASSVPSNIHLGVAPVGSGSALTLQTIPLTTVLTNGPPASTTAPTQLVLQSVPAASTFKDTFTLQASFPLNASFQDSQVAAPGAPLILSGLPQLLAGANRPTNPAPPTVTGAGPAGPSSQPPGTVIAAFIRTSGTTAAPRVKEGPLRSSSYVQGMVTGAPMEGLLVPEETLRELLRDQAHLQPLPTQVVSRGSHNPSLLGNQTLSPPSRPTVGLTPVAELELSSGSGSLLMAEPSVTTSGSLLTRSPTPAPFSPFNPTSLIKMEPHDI
Sequence of ETV5 (P41161 whole entry): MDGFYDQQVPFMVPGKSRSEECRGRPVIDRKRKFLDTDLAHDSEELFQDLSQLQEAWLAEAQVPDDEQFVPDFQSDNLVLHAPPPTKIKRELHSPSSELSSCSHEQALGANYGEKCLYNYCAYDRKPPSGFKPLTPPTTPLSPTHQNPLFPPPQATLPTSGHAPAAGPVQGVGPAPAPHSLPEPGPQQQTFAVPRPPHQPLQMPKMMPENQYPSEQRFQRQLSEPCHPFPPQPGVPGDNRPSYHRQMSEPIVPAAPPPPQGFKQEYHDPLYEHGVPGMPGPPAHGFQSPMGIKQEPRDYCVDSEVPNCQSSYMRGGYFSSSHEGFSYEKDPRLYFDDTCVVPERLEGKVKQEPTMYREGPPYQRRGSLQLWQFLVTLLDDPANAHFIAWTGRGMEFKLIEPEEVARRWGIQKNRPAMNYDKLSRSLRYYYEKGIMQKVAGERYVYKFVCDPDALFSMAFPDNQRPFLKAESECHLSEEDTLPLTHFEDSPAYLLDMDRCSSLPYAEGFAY
Sequence of CRX (O43186 whole entry): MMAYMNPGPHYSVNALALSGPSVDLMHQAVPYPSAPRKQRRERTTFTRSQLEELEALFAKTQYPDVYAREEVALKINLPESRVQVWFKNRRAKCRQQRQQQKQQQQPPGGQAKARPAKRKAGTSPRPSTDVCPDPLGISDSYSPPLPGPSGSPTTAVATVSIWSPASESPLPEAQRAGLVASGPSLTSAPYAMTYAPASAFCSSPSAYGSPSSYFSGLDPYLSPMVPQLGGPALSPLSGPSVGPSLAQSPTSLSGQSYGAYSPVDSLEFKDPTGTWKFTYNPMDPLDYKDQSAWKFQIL
Sequence of SPIB (Q01892 whole entry): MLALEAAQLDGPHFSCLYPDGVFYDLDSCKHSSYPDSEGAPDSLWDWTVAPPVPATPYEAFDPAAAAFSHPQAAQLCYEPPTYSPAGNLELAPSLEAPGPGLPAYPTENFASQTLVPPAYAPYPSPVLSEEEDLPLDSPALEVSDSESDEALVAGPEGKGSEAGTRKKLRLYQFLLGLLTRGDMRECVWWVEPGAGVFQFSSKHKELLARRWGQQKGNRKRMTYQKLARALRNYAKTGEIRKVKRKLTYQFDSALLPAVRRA
Sequence of ETV1 (P50549 whole entry): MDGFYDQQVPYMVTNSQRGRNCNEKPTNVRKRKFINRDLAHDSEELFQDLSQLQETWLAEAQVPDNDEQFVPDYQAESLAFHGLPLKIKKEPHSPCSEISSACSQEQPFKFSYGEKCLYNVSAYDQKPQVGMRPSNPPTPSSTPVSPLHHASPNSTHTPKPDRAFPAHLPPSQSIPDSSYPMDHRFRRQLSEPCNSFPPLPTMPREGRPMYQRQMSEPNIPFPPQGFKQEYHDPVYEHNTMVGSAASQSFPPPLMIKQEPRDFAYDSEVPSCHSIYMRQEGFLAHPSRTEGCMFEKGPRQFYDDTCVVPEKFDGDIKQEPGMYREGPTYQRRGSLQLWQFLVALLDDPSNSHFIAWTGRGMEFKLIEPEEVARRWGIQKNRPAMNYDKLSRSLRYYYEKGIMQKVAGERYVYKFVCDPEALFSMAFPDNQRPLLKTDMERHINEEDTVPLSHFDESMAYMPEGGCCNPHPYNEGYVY

In the case of ACGAAA, the binding signal (FLI1) is reported as 1.2 fold enrichment (6-mer frequency, TF over GST control), the binding signal (ELK1) is reported as 1.12 fold enrichment (6-mer frequency, TF over GST control) and the binding signal (GABPA) is reported as 1.15 fold enrichment (6-mer frequency, TF over GST control). The binding signal (ERG) was 1.14 fold enrichment (6-mer frequency, TF over GST control), the binding signal (ELF1) was 1.13 fold enrichment (6-mer frequency, TF over GST control) and the binding signal (EHF) was 1.19 fold enrichment (6-mer frequency, TF over GST control). For the same sequence, the binding signal (SPI1) was 1.14 fold enrichment (6-mer frequency, TF over GST control), the binding signal (SPIB) was 1.16 fold enrichment (6-mer frequency, TF over GST control) and the binding signal (ELK3) was 1.07 fold enrichment (6-mer frequency, TF over GST control). For the same sequence, the binding signal (FEV) was 1.15 fold enrichment (6-mer frequency, TF over GST control), the binding signal (ETV5) was 1.15 fold enrichment (6-mer frequency, TF over GST control) and the binding signal (HSF1) was 1.44 fold enrichment (6-mer frequency, TF over GST control). The binding signal (SPIC) was 1.02 fold enrichment (6-mer frequency, TF over GST control), the binding signal (ELF4) was 1.16 fold enrichment (6-mer frequency, TF over GST control) and the binding signal (ELK4) was 1.24 fold enrichment (6-mer frequency, TF over GST control). The binding signal (ETV2) was 1.13 fold enrichment (6-mer frequency, TF over GST control), the binding signal (ELF3) was 1.19 fold enrichment (6-mer frequency, TF over GST control) and the binding signal (CRX) was 1.09 fold enrichment (6-mer frequency, TF over GST control). The binding signal (ETV1) was 1.12 fold enrichment (6-mer frequency, TF over GST control).
